Test results as given in PubChem BioAssay (Tox21).
Records with an inconclusive call do not appear. Activity calls are given as the source filed them. Unless noted, calls follow the shape of the dose curve; as a rule, active = well fitted curve in the direction sought with a large enough effect in the repeat runs; inconclusive = weak or mixed curves; inactive = flat fitted curve, though single readings scatter.

Assays:
[1] = qHTS assay to test for compound auto fluorescence at 535 nm (green) in HEK293 cells (AID 720680)
[2] = qHTS assay to test for compound auto fluorescence at 460 nm (blue) in HEK293 cell free culture (AID 720681)
Outline: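 Blue fluorescence (Ex 405/Em 460 nm, triamterene-equivalent) was read immediately after pin transfer of compound or DMSO into medium (DMEM, 10% FBS) without cells.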

[3] = qHTS assay to test for compound auto fluorescence at 535 nm (green) in HEK293 cell free culture (AID 720682)
Outline: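 Measurement is a direct plate read of green fluorescence (485 nm in, 535 nm out) after compound addition to serum-supplemented DMEM lacking cells, with fluorescein used to express intensities.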

[4] = qHTS assay to test for compound auto fluorescence at 590 nm (red) in HEK293 cell free culture (AID 720683)
Outline: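 Red-channel autofluorescence of compounds in culture medium (DMEM, 10% FBS), no cells, measured at 540/590 nm. Rose Bengal sodium is the reference fluorophore for equivalence.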

[5] = qHTS assay to test for compound auto fluorescence at 590 nm (red) in HepG2 cell free culture (AID 720684)
Outline: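 Steps: dispense MEM/10% FBS medium, no cells; pin compound or DMSO vehicle; read red channel, Ex/Em 540/590 nm. Output given as Rose Bengal sodium equivalents.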

[6] = qHTS assay to test for compound auto fluorescence at 460 nm (blue) in HepG2 cell free culture (AID 720685)
Outline: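 Compound (23 nL) or DMSO pinned into cell-free MEM with 10% FBS; blue fluorescence read at 405/460 nm excitation/emission, expressed as auto-fluorescence equivalency to triamterene.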

[7] = qHTS assay to test for compound auto fluorescence at 535 nm (green) in HepG2 cell free culture (AID 720686)
[8] = qHTS assay to test for compound auto fluorescence at 460 nm (blue) in HepG2 cells (AID 720687)
Outline: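 Blue-channel autofluorescence (Ex/Em 405/460 nm, triamterene-equivalent) was measured after 1 hr compound exposure at 37 C, 5% CO2. Cells were HepG2, plated overnight at 37 C in MEM plus 10% FBS.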

[9] = target: Glucocorticoid receptor (Homo sapiens) (UniProt P04150); test: qHTS assay to identify small molecule agonists of the glucocorticoid receptor (GR) signaling pathway (AID 720691; active = well fitted activation curve with a large enough effect in the signal ratio in the repeat runs, not every such curve was filed as active; the % refers to the signal ratio)
Chain of Glucocorticoid receptor (Homo sapiens) (P04150 whole entry, looked up): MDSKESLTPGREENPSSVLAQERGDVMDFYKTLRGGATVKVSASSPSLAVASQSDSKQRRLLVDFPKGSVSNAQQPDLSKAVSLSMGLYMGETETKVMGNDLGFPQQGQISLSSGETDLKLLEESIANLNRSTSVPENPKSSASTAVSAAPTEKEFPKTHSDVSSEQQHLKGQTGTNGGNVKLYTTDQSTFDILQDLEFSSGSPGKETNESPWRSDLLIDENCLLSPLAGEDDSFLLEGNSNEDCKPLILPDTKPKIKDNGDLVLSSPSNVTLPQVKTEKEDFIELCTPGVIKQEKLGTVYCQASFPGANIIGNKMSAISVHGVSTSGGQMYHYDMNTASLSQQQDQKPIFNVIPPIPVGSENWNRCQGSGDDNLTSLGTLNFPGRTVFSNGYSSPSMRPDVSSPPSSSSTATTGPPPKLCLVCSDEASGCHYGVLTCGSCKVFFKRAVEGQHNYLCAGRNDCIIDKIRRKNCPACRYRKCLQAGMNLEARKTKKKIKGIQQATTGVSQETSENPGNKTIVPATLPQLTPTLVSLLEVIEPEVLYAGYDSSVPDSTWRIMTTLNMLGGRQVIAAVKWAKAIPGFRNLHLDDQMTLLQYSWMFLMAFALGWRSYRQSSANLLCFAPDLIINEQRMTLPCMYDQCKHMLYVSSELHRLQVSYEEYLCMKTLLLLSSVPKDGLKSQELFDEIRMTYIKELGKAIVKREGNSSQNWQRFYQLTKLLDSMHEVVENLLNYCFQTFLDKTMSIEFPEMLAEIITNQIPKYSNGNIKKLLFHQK
Outline: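 Beta-lactamase reporter activity, read as fluorescence intensity, was measured in GR-bla HeLa cells exposed to compounds for 18 h at 37 C and then loaded with LiveBLAzer B/G FRET substrate for 2 h at room temperature.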

[10] = target: Glucocorticoid receptor (Homo sapiens) (UniProt P04150); test: qHTS assay to identify small molecule antagonists of the glucocorticoid receptor (GR) signaling pathway (AID 720692; active = well fitted inhibition curve with a large enough effect in the signal ratio in the repeat runs, not every such curve was filed as active; the % refers to the signal ratio)
Outline: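 Fluorescence from cleaved LiveBLAzer B/G FRET substrate reports GRE-driven beta-lactamase in HeLa cells; compounds are tested against 5 nM dexamethasone (final) over 18 h at 37 C, substrate incubation 2 h at room temperature.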
% is scaled to controls: 0 for no effect and ±100 for the full control effect.

O=C1c2ccccc2C(=O)c2cc(S(=O)(=O)O)ccc21
inactive: outcome [1] | outcome [2] | outcome [3] | outcome [4] | outcome [5] | outcome [6] | outcome [7] | outcome [8] | Potency [9] | outcome [10]

O=S(=O)(O)c1cc(O)c2ccc(Nc3ccccc3)cc2c1
inactive: outcome [1] | outcome [2] | outcome [3] | outcome [5] | outcome [6] | outcome [7] | outcome [8]

C=C(C)C1CCC(C)(O)CC1 (stereo unspecified)
inactive: outcome [1] | outcome [2] | outcome [3] | outcome [4] | outcome [5] | outcome [6] | outcome [7] | outcome [8] | Potency [9] | outcome [10]

CCCOC(OCCC)OCCC
inactive: outcome [1] | outcome [2] | outcome [3] | outcome [4] | outcome [5] | outcome [6] | outcome [7] | outcome [8] | Potency [9] | outcome [10]

CCCCNC1CC(C)(C)NC(C)(C)C1
inactive: outcome [1] | outcome [2] | outcome [3] | outcome [4] | outcome [5] | outcome [6] | outcome [7] | outcome [8] | Potency [9] | outcome [10]

c1ccc2nccnc2c1
inactive: outcome [1] | outcome [2] | outcome [3] | outcome [4] | outcome [5] | outcome [6] | outcome [7] | outcome [8] | outcome [10]

CC(=C(CCOC(=O)C(C)C)SSC(CCOC(=O)C(C)C)=C(C)N(C=O)Cc1cnc(C)nc1N)N(C=O)Cc1cnc(C)nc1N
inactive: outcome [1] | outcome [2] | outcome [3] | outcome [4] | outcome [5] | outcome [6] | outcome [7] | outcome [8] | Potency [9] | outcome [10]

COC(=O)CCc1ccc(OCC(O)CNC(C)C)cc1 (stereo unspecified)
inactive: outcome [1] | outcome [2] | outcome [3] | outcome [4] | outcome [5] | outcome [6] | outcome [7] | outcome [8] | Potency [9] | outcome [10]

C#CC(C)N(C)C(=O)Nc1ccc(Cl)cc1 (stereo unspecified)
inactive: outcome [1] | outcome [2] | outcome [3] | outcome [5] | outcome [6] | outcome [7] | outcome [8]

COc1ccc(-c2cc(=O)c3c(O)cc(O[C@@H]4O[C@H](CO[C@@H]5O[C@@H](C)[C@H](O)[C@@H](O)[C@H]5O)[C@@H](O)[C@H](O)[C@H]4O)cc3o2)cc1O
inactive: outcome [1] | outcome [2] | outcome [3] | outcome [4] | outcome [5] | outcome [6] | outcome [7] | outcome [8] | Potency [9] | outcome [10]

CC(C)NCC(O)COc1cccc2[nH]ccc12 (stereo unspecified)
inactive: outcome [1] | outcome [2] | outcome [3] | outcome [4] | outcome [5] | outcome [6] | outcome [7] | outcome [8] | Potency [9] | outcome [10]

C=C(C)C(=O)OCc1ccccc1
inactive: outcome [1] | outcome [2] | outcome [3] | outcome [5] | outcome [6] | outcome [7] | outcome [8]

CCOC(=O)c1ccc(OC(=O)CCCCCN=C(N)N)cc1
inactive: fluorescence, % of fluorescein [1] -0.102% [at 18.6 µM] | fluorescence, % of fluorescent control [2] -0.0274% [at 18.6 µM] | activity change [3] -0.162% [at 18.6 µM] | fluorescence, % of Rose Bengal [5] -0.0877% [at 18.6 µM] | fluorescence, % of fluorescent control [6] 0.0222% [at 18.6 µM] | fluorescence, % of fluorescein control [7] -0.0655% [at 18.6 µM] | fluorescence, % of fluorescent control [8] 0.0159% [at 18.6 µM]

O=C(O)C(=O)Cc1ccccc1
inactive: outcome [1] | outcome [2] | outcome [3] | outcome [4] | outcome [5] | outcome [6] | outcome [7] | outcome [8] | outcome [10]

CCOC(=O)CC(=O)c1ccccc1
inactive: outcome [1] | outcome [2] | outcome [3] | outcome [4] | outcome [5] | outcome [6] | outcome [7] | outcome [8] | Potency [9] | outcome [10]

Cc1cc(C(C)(C)C)c(O)c(C)c1CC1=NCCN1
inactive: outcome [1] | outcome [2] | outcome [3] | outcome [4] | outcome [5] | outcome [6] | outcome [7] | outcome [8] | Potency [9] | outcome [10]

C[C@H](N)[C@H](O)c1cccc(O)c1
inactive: fluorescence, % of fluorescein [1] 0.0113% [at 18.6 µM] | fluorescence, % of fluorescent control [2] 2.08% [at 18.6 µM] | activity change [3] 0.048% [at 18.6 µM] | fluorescence, % of fluorescent control [4] 0.0224% [at 18.6 µM] | fluorescence, % of Rose Bengal [5] -0.249% [at 18.6 µM] | fluorescence, % of fluorescent control [6] 1.92% [at 18.6 µM] | fluorescence, % of fluorescein control [7] 0.027% [at 18.6 µM] | fluorescence, % of fluorescent control [8] 1.56% [at 18.6 µM] | Potency [9] | outcome [10]

CCCN1C[C@H](CSC)C[C@@H]2c3cccc4[nH]cc(c34)C[C@H]21
inactive: outcome [1] | outcome [2] | outcome [3] | outcome [4] | outcome [5] | outcome [6] | outcome [7] | outcome [8] | Potency [9] | outcome [10]

O=C(OCc1ccccc1)C(=O)OCc1ccccc1
inactive: outcome [1] | outcome [2] | outcome [3] | outcome [4] | outcome [5] | outcome [6] | outcome [7] | outcome [8] | Potency [9] | outcome [10]

COc1cc2c(cc1OC)[C@@H]1CC(=O)[C@@H](CC(C)C)CN1CC2
inactive: outcome [1] | outcome [2] | outcome [4] | outcome [5] | outcome [6] | outcome [7] | outcome [8]

CCCC/C=C\CCCCCCCCCC=O
inactive: outcome [1] | outcome [2] | outcome [4] | outcome [5] | outcome [6] | outcome [7] | outcome [8]

CCC(C)(CCC(C)C)C(=O)O (stereo unspecified)
inactive: outcome [1] | outcome [2] | outcome [3] | outcome [5] | outcome [6] | outcome [7] | outcome [8]

O=C1c2ccccc2C(=O)N1CCl
inactive: outcome [1] | outcome [2] | outcome [3] | outcome [5] | outcome [6] | outcome [7] | outcome [8] | Potency [9] | outcome [10]

N[C@@H](COP(=O)(O)O)C(=O)O
inactive: outcome [1] | outcome [2] | outcome [3] | outcome [5] | outcome [6] | outcome [7] | outcome [8] | Potency [9] | outcome [10]

O=C1O[C@@H]2[C@@H](O)[C@H](O)O[C@@H]2[C@H]1O
inactive: outcome [1] | outcome [2] | outcome [3] | outcome [5] | outcome [6] | outcome [7] | outcome [8] | Potency [9] | outcome [10]

COCCOCCOCCOCCOCCO
inactive: outcome [1] | outcome [2] | outcome [3] | outcome [5] | outcome [6] | outcome [7] | outcome [8] | Potency [9] | outcome [10]

O=C(O)c1ccc(Cl)cc1Cl
inactive: outcome [1] | outcome [2] | outcome [3] | outcome [5] | outcome [6] | outcome [7] | outcome [8] | Potency [9] | outcome [10]

CC(C)CC(=O)O
inactive: outcome [1] | outcome [2] | outcome [3] | outcome [5] | outcome [6] | outcome [7] | outcome [8] | Potency [9] | outcome [10]

CN=C(NC#N)Nc1ccc(C2=NNC(=O)CC2C)cc1 (stereo unspecified)
inactive: outcome [1] | outcome [2] | outcome [3] | outcome [5] | outcome [6] | outcome [7] | outcome [8]

BrCCCCCBr
inactive: outcome [1] | outcome [2] | outcome [3] | outcome [5] | outcome [6] | outcome [7] | outcome [8] | Potency [9]

CCOC(=O)c1ncn2c1CN(C)C(=O)c1cc(F)ccc1-2
inactive: outcome [1] | outcome [2] | outcome [4] | outcome [5] | outcome [6] | outcome [7] | outcome [8]

O=C(O)c1cc(Cl)cc([N+](=O)[O-])c1Cl
inactive: outcome [1] | outcome [2] | outcome [3] | outcome [5] | outcome [6] | outcome [7] | outcome [8] | Potency [9] | outcome [10]

Brc1ccc(-c2ccccc2)cc1
inactive: outcome [1] | outcome [2] | outcome [3] | outcome [5] | outcome [6] | outcome [7] | outcome [8] | Potency [9]

Nc1nnc(-c2cccc(Cl)c2Cl)c(N)n1
inactive: outcome [1] | outcome [2] | outcome [3] | outcome [5] | outcome [6] | outcome [7] | outcome [8]

Cc1ccccc1OCC(O)CO (stereo unspecified)
inactive: outcome [1] | outcome [2] | outcome [3] | outcome [5] | outcome [6] | outcome [7] | outcome [8] | Potency [9] | outcome [10]

OCCC(F)(F)C(F)(F)C(F)(F)C(F)(F)C(F)(F)C(F)(F)C(F)(F)C(F)(F)F
inactive: outcome [1] | outcome [2] | outcome [3] | outcome [5] | outcome [6] | outcome [7] | outcome [8]

CC(=O)Nc1ccc(S(=O)(=O)Cl)cc1
inactive: outcome [1] | outcome [2] | outcome [3] | outcome [5] | outcome [6] | outcome [7] | outcome [8] | Potency [9] | outcome [10]

COC(=O)[C@@H]1[C@H]2C[C@H]3c4[nH]c5ccccc5c4CCN3C[C@@H]2CC[C@@H]1O
inactive: outcome [1] | outcome [2] | outcome [4] | outcome [5] | outcome [6] | outcome [7] | outcome [8]

CN(C)C(=O)CNC(=O)Cc1ccccc1
inactive: outcome [1] | outcome [2] | outcome [3] | outcome [5] | outcome [6] | outcome [7] | outcome [8] | Potency [9] | outcome [10]

ClCCCl
inactive: outcome [1] | outcome [2] | outcome [3] | outcome [5] | outcome [6] | outcome [7] | outcome [8] | Potency [9] | outcome [10]

Cc1c(I)c(=O)n(-c2ccccc2)n1C
inactive: outcome [1] | outcome [2] | outcome [3] | outcome [5] | outcome [6] | outcome [7] | outcome [8] | Potency [9]

CCCCOCCOC(=O)COc1nc(Cl)c(Cl)cc1Cl
inactive: outcome [1] | outcome [2] | outcome [3] | outcome [5] | outcome [6] | outcome [7] | outcome [8] | Potency [9] | outcome [10]

O=C(CS(=O)Cc1ccco1)NC/C=C\COc1cc(CN2CCCCC2)ccn1 (stereo unspecified)
inactive: outcome [1] | outcome [2] | outcome [3] | outcome [5] | outcome [6] | outcome [7] | outcome [8] | Potency [9] | outcome [10]

Oc1cn2c(n1)Nc1ccc(Cl)c(Cl)c1C2
inactive: outcome [1] | outcome [2] | outcome [3] | outcome [5] | outcome [6] | outcome [7] | outcome [8] | Potency [9]
